Tgondii IFNg = T. gondii growth inhibition under IFN-gamma. activity change, negative = inhibition, % (test concentration not listed). actives 3.8% (n = 69,000). Toxoplasma gondii growth in IFN-gamma-treated host cells; stronger effect = lower value; in the data active = activity change below about -70%, passing the limit was not always enough;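 also: host cells are HeLa cells infected with Toxoplasma gondii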
* hit, by the source's call; i = inactive; ! = not active in a repeat. The full list was thinned out, with hits kept by preference.

SMILES	Tgondii IFNg
COCCN1C(=O)CCc2cc(NS(=O)(=O)c3ccc(F)c(C)c3)ccc21	-20
Cc1c(-c2ccc(O)cc2)n(Cc2ccc(OCCN3CCCCCC3)cc2)c2ccc(O)cc12	-76*
Cc1cc(C(=O)Nc2ccc3c(c2)CCC(=O)N3)no1	31
O=C(NCCc1csc(-c2cccc(F)c2)n1)c1ccc(Br)cc1	-50
Cc1cc(-n2cccn2)ccc1CN1CCOC(c2ccc(F)cc2)C1 (centres undefined)	-61
NCCNC(=O)c1nc(-c2ccc(Br)o2)no1	-63
Cc1ccc2c(c1)NC1(CCN(S(=O)(=O)c3ccc(NC(=O)CC(C)C)cc3)CC1)c1cccn1-2	26
COCCCN1C(=O)N(Cc2ccc3ccccc3c2)C(=O)C12CCN(CC1CC=CCC1)CC2 (centres undefined)	-7
Fc1cnc(N2CCO[C@@H]3[C@H]2CC[C@H]3OCc2ccccn2)nc1	1
CCn1c(C2CCN(C(=O)Nc3ccc(OC)c(OC)c3)CC2)nn(C)c1=O	-5
O=C(OCc1ccc(C(F)(F)F)cc1)c1cc(Cl)cc(Cl)c1	-22
Cc1nonc1OCCNC(=O)c1cccc2ccnn12	12
Cc1ccc(-c2nc(C)c(CCNC(=O)c3ccccc3)s2)cc1	i
O=C(OOC(=O)c1ccccc1)c1ccccc1	-44
CC1CCCCN1C(=O)c1ccnn1-c1ccc2ccc(-c3ccccc3)cn12 (centres undefined)	-85*
CCCS(=O)(=O)N1CCc2ncc(Cn3cncn3)n2CC1	-42
C=CCc1c(C)nc(SC)nc1Nc1ccc(C(=O)O)cc1	-7
NC(=O)c1[nH]c(C2CCCN(C(=O)COc3ccccc3)C2)nc1-c1ccccc1 (centres undefined)	-23
CC(C)NC(=O)[C@@H]1C[C@@H](N)CN1C(=O)c1cnn2ccccc12	-10
C#CCOc1ccc(C(=O)N2CCN(c3ccccn3)CC2)cc1	7
CCn1c(C)cc(C)c(C(=O)N2CCOC(c3ccc(Cl)cc3)C2)c1=O (centres undefined)	6
O=C(c1ccccn1)N1CCC2(CCC(C(=O)N3CCCC3)O2)CC1 (centres undefined)	2
CC(CNCC(=O)Nc1cnccn1)Oc1cccnc1 (centres undefined)	0
Cc1ccc(C)c(CNC(=O)c2ccc(-c3nc(CN4CCN(c5ccccc5)CC4)c(C)o3)cc2)c1	-79*
COc1cccc(-n2c(=O)c(C(=O)NCc3cc(F)cc(F)c3)c(O)c3cccnc32)c1	-101*
SMILES	Tgondii IFNg
Nc1nonc1C(=O)Nc1ccc(N2CCCC2=O)cc1	136
CN(C)S(=O)(=O)CCNC(=O)[C@@H](N)CC1CCCCC1	-1
CCOc1ccccc1N(Cc1nc(-c2ccc(C)cc2)oc1C)S(=O)(=O)c1ccccc1	-49
Cc1ccc(C(=O)N2CCc3ccc(=O)n(CC4CC4)c3CC2)o1	10
Cc1ccc2c(c1)c(-c1cccc(CN3CCOCC3)c1)nn2C	-2
O=C(Cn1ncc2c(N3CCCCCC3)ncnc21)Nc1ccc(OC(F)(F)F)cc1	-98*
c1ccc(-c2cnn3cc(CN4CC(n5cccn5)C4)cnc23)cc1	73
Cc1nc(C2CN(Cc3ccccc3)CCO2)no1 (centres undefined)	14
c1cncc(-c2nc3c(c(N4CCCC(Cn5ccnc5)C4)n2)CNC3)c1 (centres undefined)	15
CCOC(=O)N1CCC2(CC1)OC(=O)C(C)=C2C(=O)Nc1ccc(F)cc1F	69
CS(=O)(=O)c1cccnc1C1CCN(C(=O)Cc2csc(-c3ccccn3)n2)CC1	-30
Cc1ccc(CSC2=Nc3ccccc3C3=NC(CC(=O)NCc4ccc(F)cc4)C(=O)N23)cc1 (centres undefined)	-45
Oc1cc(-c2cccc(Cl)c2)cc2c1OCCN(Cc1cscn1)C2	-23
CCc1ccc(CNC2CCc3c(ccc(=O)n3CCOC)C2)o1 (centres undefined)	0
CN(C)C1CCN(Cc2cccs2)C(C(=O)O)C1 (centres undefined)	51
CCc1ccc(Nc2nc(C(=O)NCc3ccccc3)nc3ccccc23)cc1	-28
CN(C)c1ccc(CNC(=O)Cn2ncc3c(N4CCOCC4)ncnc32)cc1	68
CCCCCCCCCCCCCCCC[n+]1ccccc1	-91*
Cc1nc(-c2cccnc2)nc(N2CCCN(c3ccc(C(F)(F)F)cn3)CC2)c1Cl	-98*
O=C(Cn1ncc2c(N3CCOCC3)ncnc21)N1CCN(c2ccccn2)CC1	150
Cc1ccc(NC(=O)c2nnn(Cc3nc(-c4ccccc4C)oc3C)c2C)c(Br)c1	121
CC(C)(C)C1CCc2[nH]nc(C(=O)Nc3cccc(Cn4cncn4)c3)c2C1 (centres undefined)	0
Cc1oc2c(O)c(O)ccc2c(=O)c1-c1ccccc1	43
NS(=O)(=O)c1ccc(CCC(=O)N[C@@H]2CCC(=O)N[C@H]2c2ccsc2)cc1	24
CCc1ccc(C(=O)N2CCC3(CC2)Nc2cc(OC)ccc2-n2cccc23)cc1	16
SMILES	Tgondii IFNg
CCN(CC)C1CCN(c2nc(-c3ccccc3)nc3c2CCC3)C1 (centres undefined)	-11
COc1ccc(C2c3[nH]c4ccccc4c3CCN2C(=O)c2ccncc2)cc1 (centres undefined)	117
Cc1ccc2c(n1)N(Cc1ccncc1)CCN(C(=O)N(C)C)C2	5
CCOc1ccc(C(=O)NCCc2sc(-c3ccc(Cl)cc3)nc2C)cc1	-82*
O=C1Nc2cc(Cl)ccc2Oc2ccccc21	7
CCOc1cc(C(=O)NCCc2csc(-c3cccc(F)c3)n2)cc(OCC)c1OCC	39
Cc1oc(-c2ccccc2)nc1Cc1noc(COc2ccccc2)n1	-36
O=C(O)CC1CC(c2ccccc2)=NO1 (centres undefined)	7
CCN(CC)c1nc2nonc2nc1Nc1cccc(Br)c1	-112*
Cc1ccc2c(c1)cc(S(=O)(=O)c1ccccc1)c(=O)n2CC(=O)NCc1ccc2c(c1)OCO2	-17
Cc1cc(C)cc(C(=O)NCCc2csc(-c3ccc(F)cc3)n2)c1	-82*
C=C(C)COc1cccc(C(=O)NCCn2cccn2)c1	41
O=c1ccc2cc(S(=O)(=O)N3CCN(CCOc4ccc(Cl)cc4)CC3)ccc2[nH]1	56
CCCCCCCc1nc2c(=O)[nH]c3ccccc3c2o1	0
Cc1ccccc1CCNC(=O)c1ccc(-c2nc(CN3CCN(c4ccccc4)CC3)c(C)o2)cc1	-71*
O=C(NCCNc1ccc(Cl)cc1[N+](=O)[O-])c1cccnc1	-5
CCc1nc(SCC(=O)N2c3ccccc3Sc3ccccc32)c2ccccc2n1	-82*
COc1cc(-c2nnc(C3CCCCC3)o2)ccc1OCc1ccccc1	-81*
COC(=O)c1c(NCC(C)O)c2cc(F)ccc2[nH]c1=O (centres undefined)	19
CC(C)(CNC(=O)c1ccnc(N2CCCC2)c1)N1CCCCC1	-5
CCn1c(C)ccc(C(=O)N(C)CCSc2ccc(C)cc2)c1=O	2
c1ccc(Nc2ncnc3ccccc23)cc1	-61
CCCCn1c(=O)c2c(nc3n2CCCN3CCc2ccccc2)n(C)c1=O	-97*
CCOc1ccccc1-c1nc(Cn2c(=O)c3c(C)cc(C)nc3n(-c3ccccc3)c2=O)c(C)o1	3
O=C(Nc1ccc2c(c1)OCO2)N1CCC2(CC1)Nc1cc(F)ccc1-n1cccc12	i
CCOc1ccccc1-c1nc(Cc2noc(-c3cccnc3)n2)c(C)o1	-79*
Cc1nc(-c2ccc(F)cc2)sc1CCNS(=O)(=O)c1ccccc1Cl	48
